Tests used:
Conditions in all cases: Compound Concentration (nM):1000
HIPK2 = test system: HIPK2
HIPK3 = test system: HIPK3
HIPK4 = test system: HIPK4
HPK1 = test system: T1, HPK1
T1 construct: gene MAP4K1

HUNK = test system: HUNK
ICK = test system: ICK
IGF1R = test system: IGF1R
IKK-alpha = test system: T2, IKK-alpha
T2 construct: gene CHUK

IKK-beta = test system: T3, IKK-beta
T3 construct: gene IKBKB

IKK-epsilon = test system: T4, IKK-epsilon
T4 construct: gene IKBKE

INSRR = test system: INSRR
INSR = test system: INSR
IRAK1 = test system: IRAK1
IRAK3 = test system: IRAK3
IRAK4 = test system: IRAK4
ITK = test system: ITK
[1] = test system: JAK1(JH1domain-catalytic)
[2] = test system: JAK1(JH2domain-pseudokinase)
[3] = test system: JAK2(JH1domain-catalytic)
[4] = test system: JAK3(JH1domain-catalytic)
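Also: KINOMEscan scanMAX binding as percent activity remaining versus control; lower means stronger binding.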

| Structure (SMILES) | Percent Control (HIPK2) [%] | Percent Control (HIPK3) [%] | Percent Control (HIPK4) [%] | Percent Control (HPK1) [%] | Percent Control (HUNK) [%] | Percent Control (ICK) [%] | Percent Control (IGF1R) [%] | Percent Control (IKK-alpha) [%] | Percent Control (IKK-beta) [%] | Percent Control (IKK-epsilon) [%] | Percent Control (INSRR) [%] | Percent Control (INSR) [%] | Percent Control (IRAK1) [%] | Percent Control (IRAK3) [%] | Percent Control (IRAK4) [%] | Percent Control (ITK) [%] | Percent Control [1] [%] | Percent Control [2] [%] | Percent Control [3] [%] | Percent Control [4] [%] |
| --- | --- | --- | --- | --- | --- | --- | --- | --- | --- | --- | --- | --- | --- | --- | --- | --- | --- | --- | --- | --- |
| NS(=O)(=O)c1ccc(N/N=C2\C(=O)Nc3ccc(C(=O)NCc4ccncc4)cc32)cc1 [GW300657X] | 9.9 | 12 | 81 | 70 | 86 | 15 | 95 | 86 | 83 | 42 | 89 | 100 | 71 | 91 | 96 | 99 | 88 | 50 | 64 | 37 |
| Cl.c1ccc(Cc2nc3ccc(Nc4ncnc5ccccc45)cc3[nH]2)cc1 [GR269666A] | 100 | 100 | 100 | 98 | 100 | 100 | 100 | 100 | 100 | 100 | 100 | 100 | 100 | 100 | 100 | 100 | 100 | 88 | 100 | 100 |
| COc1ccccc1-c1cc(/C=C2\C(=O)Nc3ncc(Br)cc32)cc(Br)c1O [GW442130X] | 100 | 100 | 92 | 99 | 69 | 81 | 100 | 100 | 100 | 100 | 100 | 87 | 74 | 100 | 85 | 100 | 100 | 100 | 82 | 55 |
| Cl.O=S1CCN(Cc2ccc(-c3ccc4ncnc(Nc5ccc(OCc6ccccc6)c(F)c5)c4c3)o2)CC1 [GW576924A] | 100 | 97 | 100 | 95 | 100 | 100 | 100 | 100 | 94 | 100 | 100 | 100 | 100 | 100 | 100 | 100 | 100 | 89 | 100 | 100 |
| CCS(=O)(=O)c1ccc(OC)c(Nc2ncc(-c3cccc(F)c3)o2)c1 [GW621970X] | 87 | 79 | 74 | 100 | 100 | 100 | 100 | 100 | 100 | 98 | 100 | 100 | 48 | 100 | 61 | 100 | 100 | 98 | 100 | 75 |
| C/C(Nc1ccc(S(N)(=O)=O)cc1)=C1/C(=O)Nc2ccccc21 [GW335962X] | 93 | 97 | 84 | 100 | 100 | 92 | 95 | 92 | 100 | 63 | 100 | 66 | 82 | 88 | 91 | 100 | 100 | 61 | 73 | 52 |
| Nc1ncnc2occ(-c3ccc(NC(=O)Nc4cc(C(F)(F)F)ccc4F)cc3)c12 [GW770249X] | 73 | 29 | 0 | 16 | 97 | 100 | 100 | 18 | 75 | 69 | 100 | 90 | 95 | 100 | 100 | 100 | 79 | 80 | 62 | 100 |
| CC(C)COC(=O)c1ccc2c(c1)/C(=C/Nc1ccc(S(N)(=O)=O)cc1)C(=O)N2 [GW416981X] | 75 | 63 | 100 | 48 | 100 | 44 | 100 | 69 | 100 | 16 | 100 | 100 | 50 | 100 | 100 | 100 | 100 | 56 | 63 | 14 |
| NS(=O)(=O)c1ccc(N/N=C2\C(=O)Nc3ccc(Cl)cc32)cc1 [GW280670X] | 100 | 90 | 100 | 88 | 100 | 94 | 100 | 100 | 100 | 72 | 100 | 100 | 100 | 100 | 100 | 100 | 100 | 80 | 100 | 100 |
| CCn1c(-c2nonc2N)nc2c(C#CC(C)(C)O)nc(OCCNC)cc21.Cl [GSK949675] | 75 | 47 | 100 | 100 | 89 | 100 | 100 | 91 | 98 | 73 | 100 | 100 | 92 | 100 | 88 | 100 | 100 | 100 | 96 | 87 |
